Screening results (PubChem)
Shown are actives, neighbours in structure and some others; about 13% of the full set was active somewhere.
LASV entry inh: qHTS for Inhibitors of binding or entry into cells for Lassa Virus | AID 540256, 2011 | Lassa virus pseudotype entry inhibition, cell reporter | actives 1.2% (n = 300,000) | Potency, µM (highest dose often 37.9 µM), for inactives: at the highest dose activity change, negative = inhibition, actives largely listed as inhibitors; calls by dose curve; tested in HEK293 cells; also: potency is read from the fitted curve at half-maximal effect; % is scaled to controls: 0 for no effect and ±100 for the full control effect; nearly all actives have a fitted effect of over 50% in size
FMDV inh: High Throughput Screening for Foot and Mouth Disease Virus Antivirals. FMDV antiviral cell-based qHTS. actives 1.2% (n = 410,000). Potency, µM (titrated, usually from 57.9 µM), for inactives: at the highest dose activity change, negative = inhibition, usual class: inhibitors; calls by dose curve; tested in HEK293T cells; also: read-out not given here; potency is read from the fitted curve at half-maximal effect; % is scaled to controls: 0 for no effect and ±100 for the full control effect; nearly all actives have a fitted effect of over 45% in size
HCV inhibitor: qHTS Assay for Inhibitors of Hepatitis C Virus (HCV). Huh7.5.1 HCVcc-Cre infection, luciferase reporter, 44 h. Potency, µM (series often up to 41.8 µM), without a hit: at the top dose activity change, negative = inhibition, most hits filed as inhibitors. actives 3.4% (n = 340,000); active = well fitted inhibition curve with a large enough effect; inconclusive = small, poorly fitted or top-dose-only effect, or another doubt; inactive = no such curve, though single readings can be large or run the other way; also: potency is read from the fitted curve at half-maximal effect; % is scaled to controls: 0 for no effect and ±100 for the full control effect
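Cells (1,000/well) were plated 4 h before compound, then infected with HCVcc-Cre virus (~0.5 moi). After 44 h further culture, infection was read as luciferase luminescence following a 15 min substrate incubation at room temperature.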
Cycloheximide cs: Cycloheximide Counterscreen for Small Molecule Inhibitors of Shiga Toxin; max response, %; actives 12% (n = 300,000); AID 2314, 2010; cell reporter, cycloheximide protein synthesis inhibition counterscreen; in the data active = max response mostly above about 13%, no sharp cut-off; inactive = mostly below about 14%; also: read at 38.3 µM for the half of the compounds with a filed dose; 0% is about no effect
Marburg entry inh: qHTS for inhibitors of binding or entry into cells for Marburg Virus; Potency, µM (doses to about 37.8 µM), for the others: at the top dose activity change, negative = inhibition, most hits filed as inhibitors; actives 1.8% (n = 300,000); AID 540276, 2011; Marburg virus pseudotyped entry inhibition, cell reporter; calls by dose curve; tested in HEK293 cells; also: potency is read from the fitted curve at half-maximal effect; % is scaled to controls: 0 for no effect and ±100 for the full control effect
Shiga toxin inh: A qHTS for Small Molecule Inhibitors of Shiga Toxin. Vero cells, Shiga toxin protein synthesis inhibition reporter. inhibition, % at 38.7 µM. actives 9.2% (n = 290,000). AID 2315, 2010; in the data active = inhibition mostly above about 28%, no sharp cut-off; inactive = mostly below about 43%; also: 0% is about no effect
An asterisk follows results filed as active; u = inconclusive; x = not tested or not shown; [ ] = remark or other dose.

SMILES	LASV entry inh	FMDV inh	HCV inhibitor	Cycloheximide cs	Marburg entry inh	Shiga toxin inh
N#Cc1cccc(NC(=O)CNc2cccc(S(=O)(=O)N3CCCC3)c2)c1	u	2%	2.5µM*	x	u	x
COc1cc(C(=O)N2CCc3ccccc32)cc(OC)c1OC	-7%	-16%	0%	1	u	1
N#CC(C#N)=NNc1ccc(-n2ccc(C(F)(F)F)n2)cc1	u	u	4µM*	16*	3.2µM*	42
Cc1cc2oc(=O)cc(CN(C)Cc3ccccc3)c2cc1C(C)C	-3%	-24%	8.9µM*	-1	u	-7
COc1ccc(-c2nnc(-c3cccs3)o2)cc1OC	0%	58%	-29%	51*	-27%	92*
O=C1CCc2cc(S(=O)(=O)NCCCC(=O)N3CCN(Cc4ccc5c(c4)OCO5)CC3)ccc2N1	-16%	-17%	4%	-2	-4%	19
COc1cccc(C(=O)Nc2nc(-c3ccc(Br)cc3)ns2)c1	-9%[46.1 µM]	u	x	x	-13%[46.1 µM]	x
O=C(O)c1cccc(N(CCO)CCO)c1	6%[46.1 µM]	-12%	10%	-2	16%[46.1 µM]	-1
COCCNC(=O)C1Cc2c(ccc3ccccc23)O1 (stereo not given)	8%	33%	-17%	15*	-13%[46.1 µM]	37
Cc1c(C(=O)NC2CCN(Cc3ccccc3)C2)oc2ccc(Br)cc12 (stereo not given)	u	3%	u	14*	u	78*
Clc1ccc2nc(-c3cccs3)c(Nc3ccc4c(c3)OCCO4)n2c1	13%[46.1 µM]	-6%	x	x	25%[46.1 µM]	x
CCOC(=O)c1ccc(NC(=O)Nc2ncc(Cl)cc2Cl)cc1	x	x	x	17*	x	22
CCOc1ccc(NC(=O)Nc2cc(C)ccc2F)cc1	-1%	63%	u	34*	2%	54*
O=C1C(O)=C(O)C(=O)c2ccccc21	x	u	11%	x	x	x
Cc1ccc2nc(NC(=O)COC(=O)CSc3nc(C)cc(C)n3)sc2c1	u	54%	-3%	41*	13%	78*
CCc1ccccc1NC(=O)CN(c1ccc(OC)cc1)S(=O)(=O)c1c(C)n[nH]c1C	u	-11%	x	x	u	x
COc1cc2c(cc1OC)CN(CCOc1ccc(Br)cc1)CC2	x	-18%	u	-1	x	-8
O=C(CN1C(=O)c2ccccc2C1=O)c1ccc(F)cc1	u	42%	20%	26*	2%	49
CCc1ccccc1NC(=O)CN1CCN(C(=O)CNC(=O)c2ccc(-c3ccccc3)cc2)CC1	x	u	11µM*	x	x	x
COc1ccc(C(=O)COC(=O)C(Cc2c[nH]c3ccccc23)NC(=O)c2ccc(C(C)(C)C)cc2)cc1 (stereo not given)	1.3µM*	-20%	x	x	x	x
Cc1ccc(C(=O)Nc2cnc3ccccc3c2)cc1	5µM*	3.5µM*	-14%	-10	u	-28
CC(Oc1ccc2c(-c3ccccc3)cc(=O)oc2c1)C(=O)NCC(O)c1ccccc1 (stereo not given)	x	-24%	8.9µM*	1	x	-1
Clc1ccc(OCCn2ccnc2)c(Cl)c1	7%	10%	u	-5	1%	-9
COCc1ccc(O)c2ncccc12	u	-29%	5.6µM*	26*	u	-8
COc1ccc(/C=C/C(=O)c2ccccc2)c(OC)c1	u	11%	-17%	23*	u	74*
COCCNc1nc(NC(C)C)nc2ccsc12	x	-22%	x	x	x	x
CN(C)/C=C/C(=O)c1cc(F)cc(C(F)(F)F)c1	-2%	2%	3%	1	u	-1
COc1cc([N+](=O)[O-])ccc1NC(=S)NNC(=O)c1ccc2c(c1)OCO2	x	-5%	-16%	-2	x	13
O=C(CCCOc1ccccc1)Nc1cccc([N+](=O)[O-])c1	4%	-4%	9%	21*	-2%[46.1 µM]	82*
O=C(Oc1ccccc1)c1ccc(NC(=O)c2ccco2)cc1	2%	-1%	1%	53*	u	100*
